# From PubChem BioAssay
# TLR4-MyD88 BLA: inhibitors of TLR4-MyD88 association in cells, primary screen, cell-based, HeLa CL3-4, BLA complementation, FRET ratio; Toll-like receptor 4 (Homo sapiens) + Myeloid differentiation primary response protein …; HeLa CL3-4 TLR4/MyD88 BLA complementation; inhibition, % at 8.4 µM; 200,000 tested, 0.18% active; in the data active means inhibition above about 25%;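 further: 0% = vehicle and 100% = reference inhibitor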
# TLR9-MyD88 inh: inhibitors of TLR9-MyD88 association in cells, primary screen, cell-based, CHO, BLA complementation, fluorescence; Toll-like receptor 9 (Homo sapiens) + Myeloid differentiation primary response protein …; CCF4 FRET ratio; inhibition, % at 4.98 µM; 340,000 tested, 0.21% active; AID 504734, 2011;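 active means inhibition above the mean over all tested compounds plus 3 SD, cut at about 21% in these data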;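 further: 0% = DMSO only wells and 100% = clavulanate BLA inhibitor control wells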
# CRFBP-R2 block: antagonists of CRF-BP/CRF-R2 complex, primary screen, cell-based, HEK293, calcium dye fluorescence, uHTS; CRF-induced calcium fluorescence; inhibition, % at 11.8 µM; 350,000 tested, 0.59% active;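 active means inhibition of the ligand-induced calcium signal above about 50% at the single tested concentration, limit read from the data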
# m5-HT2A agonist: mouse Htr2a agonists via beta-arrestin recruitment, primary screen, cell-based, luminescence | activation, % at 7.6 µM | 360,000 tested, 0.66% active | CHO-K1 mHTR2A beta-arrestin complementation; percent of 30 µM serotonin response | 5-hydroxytryptamine receptor 2A (Mus musculus), P35363 | AID 624169, 2012;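 active means activation above a run cutoff, the mean activation of all tested compounds plus 3 SD, cut at about 14% in these data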;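 further: 0% = plate median of compound wells and 100% = 30 µM serotonin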
# ABHD5-PLIN5 inh: ABHD5-PLIN5 interaction inhibitors, primary screen, cell lysate, split luciferase complementation, luminescence; Perilipin-5 (Homo sapiens) + 1-acylglycerol-3-phosphate O-acyltransferase ABHD5 (Homo …; Split G. princeps luciferase complementation, 4 h; inhibition, % at 4 µM; 360,000 tested, 0.78% active;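 active means inhibition above the mean inhibition across every tested compound plus 3 SD, cut at about 22% in these data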;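 further: 0% = DMSO only wells and the 100% control is not disclosed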
# NOD2 RIPK2 PPI: NOD2-RIPK2 binding disruptors in cells, primary screen, fluorescence, CHO cells, BLA complementation; CCF4 ratio; inhibition, % at 4.98 µM; 360,000 tested, 0.38% active; in the data active means inhibition above about 21%;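 further: 0% = vehicle only and 100% = reference blocker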
# ABHD5-PLIN5 conf: ABHD5-PLIN5 interaction inhibitors, confirmation, biochemical, luminescence; shares compounds with ABHD5-PLIN5 inh; inhibition, % at 4 µM; 2,200 tested, 67% active; in the data active means inhibition above about 23%;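 further: 0% = DMSO vehicle wells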
# HNF4 split-luc: HNF4 dimerization inhibitors, counter-screen for ABHD5-PLIN5 interaction inhibitor project, biochemical, split-luciferase complementation, luminescence; shares compounds with ABHD5-PLIN5 inh; inhibition, % at 4 µM; 2,200 tested, 77% active; AID 651674, 2012;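 active means mean inhibition across replicate wells exceeding the computed hit threshold, cut at about 13% in these data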;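 further: light from luciferase halves that rejoin when HNF4 fusion proteins dimerize; 0% = DMSO only wells and the 100% control is not given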
# Target sequence (P41235 whole entry, looked up, the tested form may be a part): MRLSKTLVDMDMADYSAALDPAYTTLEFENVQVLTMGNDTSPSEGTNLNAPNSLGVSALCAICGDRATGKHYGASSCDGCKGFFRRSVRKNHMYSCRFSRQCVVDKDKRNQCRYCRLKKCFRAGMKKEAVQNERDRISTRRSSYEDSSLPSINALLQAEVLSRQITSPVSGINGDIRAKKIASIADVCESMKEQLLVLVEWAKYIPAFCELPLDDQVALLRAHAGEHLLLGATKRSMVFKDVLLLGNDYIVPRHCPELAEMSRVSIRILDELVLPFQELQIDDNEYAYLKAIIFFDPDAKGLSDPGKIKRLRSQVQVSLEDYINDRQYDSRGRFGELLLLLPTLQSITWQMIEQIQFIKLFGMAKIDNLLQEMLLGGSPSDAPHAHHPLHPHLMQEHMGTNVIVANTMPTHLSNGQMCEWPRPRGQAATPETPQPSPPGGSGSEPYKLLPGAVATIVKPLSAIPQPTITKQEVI
# The depositor's hits bear a star; . = no result given. Shown are actives, neighbours in structure and some others; about 2.4% of the full set was active somewhere.
SMILES,TLR4-MyD88 BLA,TLR9-MyD88 inh,CRFBP-R2 block,m5-HT2A agonist,ABHD5-PLIN5 inh,NOD2 RIPK2 PPI,ABHD5-PLIN5 conf,HNF4 split-luc
COc1cc2cc(/C=C/C(=O)c3ccco3)c(Cl)nc2cc1OC,14,-2,-38,0,38*,9,90*,82*
CCC(c1ccccc1)c1noc(CCN(CC)CC)n1 (stereo not drawn),.,-4,20,-3,60*,-16,73*,32*
COc1ccc2nc(SCC(=O)NCc3ccccc3)[nH]c2c1,.,-7,-6,0,2,-8,.,.
COc1cc(C=CC(=O)c2ccccc2)cc(OC)c1OC,.,.,.,-2,48*,-23,68*,50*
CCCS(=O)(=O)c1ncc(Cl)c(C(=O)Nc2ccc(S(=O)(=O)Nc3ncccn3)cc2)n1,.,-7,9,-1,33*,-6,71*,86*
C[C@H](O)CNC(=O)c1[nH]cnc1C(=O)Nc1cccc(Cl)c1,.,7,23,0,0,-13,.,.
CCNC(=O)C1CCCN(Cc2cc(C(F)(F)F)ccc2Cl)CC1 (stereo not drawn),.,.,.,0,2,-6,.,.
Cc1ccc(C2CC(c3cccs3)=NN2C(=O)c2ccc(Br)o2)cc1 (stereo not drawn),-1,0,3,-2,25*,-2,45*,58*
CC(=O)Nc1cccc(-c2ccnc3c2CC(C(=O)NCCC(F)(F)F)O3)c1 (stereo not drawn),.,.,.,-1,-7,3,.,.
COc1ccccc1/C=C/C(=O)c1ccccc1,.,4,16,-7,29*,-14,55*,34*
OC1CCCN(Cc2cccc3ccccc23)C1 (stereo not drawn),7,-5,4,-2,1,-2,.,.
CC(C)C[C@H]1COc2cc(N3CCC[C@@H]3CO)ccc2S(=O)(=O)N1,.,.,.,-2,-12,-12,.,.
CCCCNC(=O)C1C(c2ccc(OC)cc2)=Nc2ccccc2N1C(=O)c1ccc2ncccc2c1 (stereo not drawn),.,.,.,-6,6,0,.,.
CC(NC(=O)COC(=O)C1CCC1)c1ccccc1 (stereo not drawn),.,-7,-12,1,23*,-9,4,1
O=C(c1ccc(N2CCCCC2)c([N+](=O)[O-])c1)N1CCOCC1,6,-4,5,4,0,-7,.,.
CCN1CCc2c(sc(NC(=O)Cc3ccccc3)c2C(N)=O)C1,.,2,-15,-5,-4,-2,.,.
Oc1c(C=Nc2ccc(Cl)cn2)sc2ccccc12,.,-3,-20,0,1,3,.,.
O=C(NCc1ccccc1)C(c1cccc2ccccc12)n1c(=O)c(-c2ccccc2)nc2ccccc21 (stereo not drawn),.,.,.,1,8,-14,.,.
CCCCNC(=O)C1C(c2ccc(C(F)(F)F)cc2)=Nc2ccccc2N1C(=O)c1ccc2nc(C)[nH]c2c1 (stereo not drawn),.,.,.,-8,-5,-2,.,.
Cc1ccc2nc(Cl)c(/C=C/C(=O)c3ccco3)cc2c1,.,-2,101*,-4,24*,1,92*,86*
COC(=O)c1ccc2nc(-c3ccco3)c(Cc3ccccc3C(F)(F)F)n2c1,.,.,.,-3,52*,-19,24*,66*
